Source: the supplement of paper PMC6555819

Legend:
Assay in all cases: PBM binding z-score (relative to random genomic background probes); higher = stronger binding; sequences stand for … in GC…GCGATTGACAGCGTAGAATGAAGG
[1] = system: FXR:RXRa (NR concentration 270 nM, RXRa partner concentration 90 nM)
Procedure, shortened: (§1)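 Ligand-free nuclear receptor dimers were applied to custom Agilent 4×180K protein-binding microarrays whose double-stranded probes carried direct-repeat seeds, single-nucleotide variants, half-site ablations and random human genomic background sequences in 34-nt variable regions. Incubation lasted 1 h. Binding z-scores were computed against the random background probes from regression-normalized fluorescence.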

[2] = system: LXRa:RXRa (NR concentration 270 nM, RXRa partner concentration 90 nM)
Procedure, shortened: as §1

[3] = system: LXRa homodimer (NR concentration 270 nM)
Procedure, shortened: as §1

[4] = system: LXRb:RXRa (NR concentration 270 nM, RXRa partner concentration 90 nM)
Procedure, shortened: as §1

[5] = system: LXRb homodimer (NR concentration 270 nM)
Procedure, shortened: as §1

[6] = system: PPARa:RXRa (NR concentration 270 nM, RXRa partner concentration 90 nM)
Procedure, shortened: as §1

[7] = system: PPARg:RXRa (NR concentration 180 nM, RXRa partner concentration 90 nM)
Procedure, shortened: as §1

[8] = system: PPARg:RXRa 270nM:90nM, anti-RXR (NR concentration 270 nM, RXRa partner concentration 90 nM)
Procedure, shortened: as §1

[9] = system: PPARg:RXRa 30nM:10nM, anti-RXR (NR concentration 30 nM, RXRa partner concentration 10 nM)
Procedure, shortened: as §1

[10] = system: PPARg:RXRa 90nM:30nM, anti-RXR (NR concentration 90 nM, RXRa partner concentration 30 nM)
Procedure, shortened: as §1

Row | Sequence | PBM binding z-score [1] | PBM binding z-score [2] | PBM binding z-score [3] | PBM binding z-score [4] | PBM binding z-score [5] | PBM binding z-score [6] | PBM binding z-score [7] | PBM binding z-score [8] | PBM binding z-score [9] | PBM binding z-score [10]
1 | ACAGACAGGTGATGAAGTTAACTCAGGCTATCAT | -0.177 | -0.305 | -0.307 | -0.225 | -0.182 | -0.03 | 0.514 | -0.0899 | -0.051 | -0.038
2 | ACTAGCAGGCCAAGTTTGGTTCACTCAAACAAAG | -0.324 | -0.317 | -0.342 | -0.0394 | -0.539 | 0.158 | -0.322 | -0.162 | -0.424 | -0.301
3 | CAAACTAGGTCAAAGGCCAAAGTCGAGCCAACCA | 5.15 | 3.93 | 0.637 | 3.08 | -0.153 | 6.63 | 11.3 | 9.98 | 9.75 | 10.9
4 | GGAACGAGGGCAAAGTGGATAGCATCTGTCGACG | 0.8 | 0.482 | -0.564 | 0.23 | -0.66 | 2.86 | 4.34 | 5.37 | 3.71 | 5.67
5 | CCGACTGGGGCAAAGTTACCATAACGCACAGCCA | -0.19 | -0.516 | -0.498 | -0.362 | -0.945 | 1.6 | 4.27 | 5 | 3.18 | 4.86
6 | CCTTATGGGTCACTCCAGGTTATAGCATCGGAGT | 3.67 | 7.24 | 1.43 | 4.49 | -0.105 | 3.92 | 4.6 | 4.39 | 1.84 | 3.6
7 | ATATGTAGGTTACGGGTCATTCAGGTTGGTTCGC | 3.73 | 3.96 | 2.11 | 3.61 | 0.71 | 5.56 | 9.4 | 8.21 | 6.67 | 8.55
8 | AATACAGGGTCATCGTATGCCAGAGTACGCACAG | 7.33 | 5.98 | 1.87 | 4.34 | 1.25 | 5.64 | 6.62 | 5.86 | 2.88 | 4.57
9 | ATCGAAACGTCGAGGTGAGTATAGAGAAAGGGAA | -0.226 | -0.343 | -0.626 | -0.525 | -0.471 | -0.00336 | 0.304 | -0.503 | 0.3 | -0.335
10 | CCGACTGGGGCATAAGGTCACCATAAGCCAGCCC | 3.25 | 3.18 | 0.732 | 2.78 | -0.819 | 4.02 | 4.56 | 4.89 | 2.53 | 4.9
11 | ATATGTAGGTTAAGGGTCATTCAAGTTGGTTCGC | 5.1 | 5.2 | 2.81 | 4.68 | 1.33 | 6.53 | 11.5 | 9.66 | 9.8 | 10.8
12 | CATACAGGGTCAGCTAGGCCCGAGTAGGGACGGC | 4.65 | 3 | -0.329 | 1.95 | 0.134 | 4.15 | 2.95 | 2.99 | 0.725 | 1.72
13 | CTACCAAGGTGAACATGGTCGTTGATTACTATTC | 0.63 | 0.673 | -0.0625 | 1.05 | -0.345 | 1.73 | 0.829 | 0.843 | 0.0499 | 0.359
14 | GGTGCTAGGTCAACTGATGGTCAGCTAAAGCTCG | 4.46 | 3.2 | 0.481 | 2.17 | 0.109 | 3.84 | 3.55 | 3.81 | 0.998 | 2.53
15 | CCGATTGGGGCAGAAAGGTTACCATACCATCCGG | 0.261 | 0.61 | -0.352 | 1.09 | -0.598 | 2.22 | 2.06 | 3.83 | 2.17 | 3.56
16 | ATCGAAAGGTCGACGAGGTGCGTATACACCGTTT | 4.16 | 2.96 | -0.0247 | 2.54 | 0.0651 | 4.07 | 2.24 | 2.73 | 0.695 | 1.53
17 | TCATATAGGTAATACAGCTGAAAGTCGGCATCTA | 0.752 | 0.674 | -0.0282 | 0.475 | 0.431 | 1.14 | 0.839 | 2.26 | 3.95 | 3.15
18 | ACTATTAATTGAGACGAGGGCAACCGATAGGTTG | 0.638 | 0.579 | 0.685 | 0.313 | 0.479 | 0.542 | 0.7 | 0.479 | 0.271 | 0.408
19 | CGTCATAGTTCAAGGTAACGTAACAGAAAGCAGC | 1.89 | 2.17 | 0.514 | 1.5 | 0.174 | 2.48 | 1.29 | 1.78 | 0.603 | 1.3
20 | TCATATAGGTAAACAGGTAAAAGTCCGTAAGTTA | 1.11 | 1.14 | 0.519 | 0.863 | 0.214 | 1.98 | 2.49 | 3.29 | 4.26 | 3.85
21 | TCATATAGGTAAACAGGTGAAAGGCCGTAAGTTA | 1.02 | 0.944 | 0.383 | 0.971 | 0.244 | 3.2 | 5.16 | 4.67 | 4.73 | 5.29
22 | CCTAGTTGGTCAAGGTCGCACACGCTATAGGTAC | 1.28 | 0.906 | 0.275 | 1.18 | -0.0478 | 1.68 | 1.15 | 1.37 | 0.0592 | 0.958
23 | ATCTCTAGGTAAAAGTTCAGTGAATCCCGAGGAT | 0.943 | 1.4 | 1.16 | 1.12 | 0.841 | 4.11 | 8.09 | 7.52 | 8.83 | 8.39
24 | TAATATAGGTAAAAGGTGAAAGTCGGTGTGGTAA | 1.84 | 2.01 | 0.364 | 2.04 | 0.134 | 6.16 | 10.5 | 9.06 | 9.53 | 10.1
